The values below come from PubChem BioAssay (NCATS).

Inconclusive results are not listed. Unmarked numbers belong to inactive results. Calls of active or inactive are those of the source. Calls follow the shape of the dose curve; as a rule, active = well fitted inhibition curve with a large enough effect; inconclusive = small, poorly fitted or top-dose-only effect; inactive = no such curve, though single readings can be large or run the other way.
Potency is read from the fitted curve at half-maximal effect.

This assay in a line: qHTS to identify inhibitors of the type 1 interferon - major histocompatibility complex class I in skeletal muscle: primary screen against the NCATS Mechanism Interrogation Plate v5.0 (MIPE) Libary (AID 1347411). Also: nearly all actives have a fitted effect of over 65% in size.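 As to activity change, negative = inhibition: plate controls were vehicle for no effect and reference inhibitor for full effect.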 Particulars: iHSKM cells + IFN-b, HiBiT-tagged MHC-I luminescence, 24 h; series mostly up to 45.8 µM; activity change, negative = inhibition: at the top concentration. The procedure, abridged:
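HLA-B HiBit myoblasts, dexamethasone-free medium + 4 ng/ml IFN-b, 24 h compound, 11-pt 1:3 from 46 uM final. Readout: Nano-Glo HiBiT lytic luminescence after 10 min lysis, RT.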
(Quantitative high-throughput screening tests each substance at several concentrations.)
As to `COC1=C[C@@H]2[C@@H]3Cc4ccc(OC)c(O)c4[C@]2(CCN3C)CC1=O`, the “activity change, negative = inhibition” value is -0.772%.

For `CCNC(=O)CC1N=C(c2ccc(Cl)cc2)c2cc(OC)ccc2-n2c(C)nnc21` (stereo not given), the “activity change, negative = inhibition” value is -16.7%.

`CN[C@@H]1Cc2cccc3[nH]c(=O)n(c23)C1`: the “activity change, negative = inhibition” value was 3.71%.

On to `CCc1c(C(=O)C(N)=O)c2c(OCC(=O)O)cccc2n1Cc1ccccc1`, for which the “activity change, negative = inhibition” value is 0.129%.

Consider `O=C(NCC1CCOCC1)c1cnc(Nc2ccc(Cl)cc2Cl)nc1C(F)(F)F`, for which the “activity change, negative = inhibition” value is -7.65%.

Regarding `CCCC[N+]1(C)[C@H]2CC(OC(=O)[C@H](CO)c3ccccc3)C[C@H]1[C@H]1O[C@H]12` (stereo not given in full), the “activity change, negative = inhibition” value was 0.736%.

On to `O=S(=O)(F)Cc1ccccc1`, for which the “activity change, negative = inhibition” value is -4.65%.

With `Cc1ccccc1-n1c(Cn2cnc3c(N)ncnc32)nc2cccc(C)c2c1=O`, the “activity change, negative = inhibition” value is -7.46%.

As for `C[C@]12CC[C@@H]3[C@@H](CCC4=CC(=O)CC[C@@H]43)[C@@H]1CC[C@@H]2OC(=O)CCc1ccccc1`, the “activity change, negative = inhibition” value is 0.252%.

With `O=c1cccc2n1CC1CNC[C@H]2C1`, the “activity change, negative = inhibition” value is -0.833%.

As for `c1ccc2c(CN3CCNCC3)cccc2c1`, the “activity change, negative = inhibition” value was 14.5%.

Turning to `CC1(N2CCC(n3c([C@@H]4CCCNC4)nc4ccccc43)CC2)CCCCCCC1`, the “activity change, negative = inhibition” value was -69%.

For the compound `Cc1[nH]nc2ccc(-c3cncc(OC[C@@H](N)Cc4c[nH]c5ccccc45)c3)cc12`, the Potency was 2.62 µM (active).

On to `O=C1C=CC[C@@H]2[C@H]3CCCN4CCC[C@@H](CN12)[C@@H]34`, for which the “activity change, negative = inhibition” value is -11.7%.

`CSCC[C@@H](NC(=O)[C@@H](Cc1ccccc1)NC(=O)CNC(=O)CNC(=O)[C@@H](N)Cc1ccc(O)cc1)C(=O)O`: the “activity change, negative = inhibition” value was 13.8%.

With `O=c1[nH]c2ccc(Cl)cc2c(N[C@@H]2CN3CCC2CC3)c1-c1nc2ccccc2[nH]1`, the Potency is 4.66 µM (active).

Take `C[C@]12CC[C@H]3[C@@H](CCC4=CC(=O)CC[C@@]43C)[C@H]1CC[C@H]2OC(=O)CCC1CCCC1`: the “activity change, negative = inhibition” value is -28.2%.

Take `CCOC(=O)Nc1ccc(NCc2ccc(F)cc2)cc1N`: the “activity change, negative = inhibition” value was -28%.

`COc1ccc(N(C(=O)Oc2c(C)cccc2C)c2ccnc(Nc3ccc(N4CCN(C)CC4)cc3)n2)c(OC)c1`: the “activity change, negative = inhibition” value is -18.9%.

Regarding `CC1=C(O)C(=O)C=C2C1=CC=C1[C@@]2(C)CC[C@@]2(C)[C@@H]3C[C@](C)(C(=O)O)CC[C@]3(C)CC[C@]12C`, the Potency was 0.829 µM (active).

For `CC(C)[C@H]1C(=O)N[C@H](CO)Cc2c[nH]c3cccc(c23)N1C`, the “activity change, negative = inhibition” value is 4.92% [at 15.5 µM].

On to `CC(=O)Nc1ccc(OC[C@](C)(O)C(=O)Nc2ccc([N+](=O)[O-])c(C(F)(F)F)c2)cc1`, for which the “activity change, negative = inhibition” value is -4.39%.

With `Clc1ccccc1C(c1ccccc1)(c1ccccc1)n1cccn1`, the “activity change, negative = inhibition” value is -21.7%.

With `CC(C)(O)C(=O)Nc1ccc([N+](=O)[O-])c(C(F)(F)F)c1`, the “activity change, negative = inhibition” value is -16.7%.

Turning to `CN1[C@H]2CC(O)C[C@H]1[C@H]1O[C@H]12` (stereo not given in full), the “activity change, negative = inhibition” value was 22.5%.

`Cc1ccccc1-n1c(Cn2ncc3c(N)ncnc32)nc2cccc(C)c2c1=O`: the “activity change, negative = inhibition” value is 2.37%.

Regarding `C/C=C(/C)C(=O)O[C@H]1C(C)=C2[C@H]([C@@H]1OC(=O)CCCCCCC)[C@@](C)(OC(C)=O)C[C@H](OC(=O)CCC)[C@@]1(O)[C@H]2OC(=O)[C@@]1(C)O`, the Potency is 0.0165 µM (active).

With `O=c1[nH]c2ccccc2n1C1CCN(Cc2ccc(-c3[nH]c4cc5ncnc5cc4nc3-c3ccccc3)cc2)CC1`, the “activity change, negative = inhibition” value was -6.52%.

As to `CN(C)[C@@H]1C(=O)C(C(N)=O)=C(O)[C@@]2(O)C(=O)C3=C(O)c4c(O)cccc4[C@@](C)(O)[C@H]3[C@H](O)[C@@H]12`, the “activity change, negative = inhibition” value is 7.55%.

With `C#CC1(O)CCC2C3CCC4=CC(=O)CCC4(C)C3CCC21C` (stereo not given), the “activity change, negative = inhibition” value is -12.1%.

For `O=C(O)CNC(=O)c1c(O)c2ccccc2n(Cc2ccccc2)c1=O`, the “activity change, negative = inhibition” value is -19.4%.

As for `CCN1C[C@]2(OC(=O)c3ccccc3NC(C)=O)CC[C@H](OC)[C@@]34[C@H]5CC6[C@@H](OC)C[C@](O)(C(C[C@@H]23)[C@@H]14)[C@@]5(O)[C@@H]6OC`, the “activity change, negative = inhibition” value was 14.9%.

`CCN(CC)C(=O)c1ccc(C2=CC3(CCNCC3)Oc3cccc(O)c32)cc1`: the “activity change, negative = inhibition” value was -34.6%.

On to `O=C(Oc1ccc([N+](=O)[O-])cc1)N1CCC(C(O)(c2ccc3c(c2)OCO3)c2ccc3c(c2)OCO3)CC1`, for which the “activity change, negative = inhibition” value is 0.0666%.

As for `C[C@](O)(COc1ccc(C#N)cc1)C(=O)Nc1ccc(C#N)c(C(F)(F)F)c1`, the “activity change, negative = inhibition” value was -17.2%.
